Screening data from PubChem BioAssay.
FLuc modulator = counter-screen for miR-21 project: firefly luciferase inhibitors or activators | P08659 | purified FLuc, Km substrates, luminescence inhibition | Potency, µM (top dose mostly 57.5 µM), inactives show at the highest dose activity change, negative = inhibition, usual class: inhibitors | actives 6.9% (n = 360,000) | AID 588342;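 note: plate controls were vehicle for no effect and reference inhibitor for full effect; nearly all actives have a fitted effect of over 55% in size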
Target sequence (P08659 whole entry, looked up): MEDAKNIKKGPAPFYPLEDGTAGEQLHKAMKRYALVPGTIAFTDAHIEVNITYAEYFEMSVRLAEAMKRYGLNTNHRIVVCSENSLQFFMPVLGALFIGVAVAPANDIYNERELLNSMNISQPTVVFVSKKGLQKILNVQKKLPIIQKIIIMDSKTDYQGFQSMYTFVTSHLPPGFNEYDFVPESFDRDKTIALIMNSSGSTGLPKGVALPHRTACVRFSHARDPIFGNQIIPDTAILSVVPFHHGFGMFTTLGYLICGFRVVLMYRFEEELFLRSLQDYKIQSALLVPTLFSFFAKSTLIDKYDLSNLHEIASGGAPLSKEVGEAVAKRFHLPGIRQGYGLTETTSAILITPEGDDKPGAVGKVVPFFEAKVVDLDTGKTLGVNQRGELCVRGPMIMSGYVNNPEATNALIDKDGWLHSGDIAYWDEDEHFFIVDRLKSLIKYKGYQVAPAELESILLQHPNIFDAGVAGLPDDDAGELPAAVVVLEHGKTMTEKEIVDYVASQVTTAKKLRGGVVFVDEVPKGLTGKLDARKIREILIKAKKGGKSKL
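Purified P. pyralis luciferase, 10 nM final, with Km-level 10 uM D-luciferin and 10 uM ATP in 50 mM Tris acetate pH 7.5, 10 mM Mg acetate, 0.01% Tween-20, 0.05% BSA; 6-point qHTS titration about 60 µM downward; luminescence read.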
ELG1 genotoxic = genotoxicity induction in ELG1-luciferase HEK293T cells. actives 1.3% (n = 330,000). AID 504466. HEK293T ELG1-luciferase reporter, luminescence, 16 h. Potency, µM (titrated, usually from 46 µM), inactives show top-dose activity change, positive = activation, actives largely listed as activators; note: % of control where 0% means no effect; nearly all actives have a fitted effect of over 60% in size
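HEK293T cells expressing luciferase-tagged ELG1 were treated with compound or DMSO for 16 hr at 37°C. Luciferase activity was then read after 30 min with ONE-Glo at room temperature; rising signal flags genetic stress.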
SMN2 splice enh = increases expression of the SMN2 splice variant | HEK293 SMN2-luciferase splicing reporter, luminescence, 30-36 h | actives 2.8% (n = 210,000) | Potency, µM (doses to about 46.1 µM), inactives show at the highest dose activity change, positive = activation, most hits filed as activators; note: % of control where 0% means no effect; nearly all actives have a fitted effect of over 55% in size
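HEK293 cells carry an SMN2 minigene-luciferase reporter in which exon 7 inclusion puts luciferase in frame. Cells were seeded at 2000 cells/well, attached for 10-12 hours, then exposed to compounds for 30-36 hours at 37C before ONE-Glo luminescence.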
ELG1 DNA repair = blocks ELG1-dependent DNA repair in HEK293T cells; Potency, µM (highest dose often 46.1 µM), inactives show top-dose activity change, negative = inhibition, usual class: inhibitors; AID 504467; actives 2.3% (n = 330,000); HEK293T ELG1-luciferase reporter, luminescence, 16 h; DNA damage induced by 5-fluorouridine; note: % is set by controls: 0 for no effect and ±100 for the full control effect; nearly all actives have a fitted effect of over 55% in size
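Overnight (16 hr) co-exposure of 2,000 cells/well to 5-fluorouridine and compound at 37 °C preceded detection. Luciferase was quantified via ONE-Glo luminescence; loss of signal denotes inhibition.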
Rab9 promoter act = Rab9 promoter activation. Huh7 Rab9 promoter-luciferase reporter, luminescence, 24 h. actives 2.8% (n = 320,000). AID 485297. Potency, µM (series often up to 9.22 µM), inactives show top-dose activation, negative = inhibition, actives largely listed as activators; note: % of control where 0% means no effect; nearly all actives have a fitted effect of over 60% in size
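Huh7 reporter line, Rab9 promoter upstream of luciferase. Compound exposure 24 h at 37 °C in reduced-serum medium with 10% FBS. Read-out: luminescence.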
NPC1 promoter act = activates the NPC1 promoter. AID 485313. actives 2.4% (n = 320,000). Potency, µM (series often up to 9.22 µM), without a hit: at the top dose activation, most hits filed as activators. Huh7 NPC1 promoter luciferase reporter, 24 h; note: % of control where 0% means no effect; nearly all actives have a fitted effect of over 60% in size
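Huh7 cells stably carrying NPC1 promoter–luciferase, plated in Opti-MEM with 10% FBS for 2 h, were exposed to compound in DMSO for 24 h at 37 °C; luciferase reagent was added for 10 min and luminescence read.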
* marks the source's active call; other numbers are inactive results; ? = inconclusive; . = no result given; [ ] = dose if it differs, or a comment. This is a sample that favours compounds with a hit; in the whole collection about 9.2% have one here. Calls come from the whole dose curve; as a rule, active = well fitted curve in the direction sought with a large enough effect; inconclusive = small, poorly fitted or top-dose-only effect, or another doubt; inactive = no such curve, though single readings can be large; an effect the other way counts as inactive or inconclusive. Potency is the fitted concentration of half-maximal effect.

SMILES	FLuc modulator	ELG1 genotoxic	SMN2 splice enh	ELG1 DNA repair	Rab9 promoter act	NPC1 promoter act
O=C(Nc1cccc(S(=O)(=O)N2CCCCCC2)c1)C1=COCCO1	-4.3%	-0.1%	.	25.7%	-0.9%	2.0%
COc1cc(O)c2c(=O)c3c(OC)c(O)ccc3oc2c1	19µM*	?	.	?	8.4%	2.0%
CCC(C)NC(=O)c1ccc(NS(=O)(=O)c2ccc3[nH]c(=O)[nH]c3c2)cc1 (configuration not stated)	16.9µM*	?	.	?	1.1%	13.5%
COCC(C)n1c(SCC(=O)Nc2c(C)n(C)n(-c3ccccc3)c2=O)nc2ccccc2c1=O (configuration not stated)	.	1.1%	.	9.6%	.	.
CCC(=O)n1nc(-c2ccc(OC)cc2)nc1SC	19µM*	?	?	?	?	26.6%
Cc1ccc(NC(=O)CSCC(=O)O)cc1	2.3%	0.5%	.	?	13.8%	-4.7%
Cc1cc(C)c2c(n1)sc1c(=O)n(CC(=O)c3ccccc3)cnc12	10.7µM*	?	.	12.5%	?	?
Nc1nnc(SCC(=O)Nc2ccc3c(c2)OCCO3)s1	19µM*	?	-52.1%	?	3.0%	18.6%
Cc1ccc(C2=NN(C(=O)c3ccco3)C(O)(C(F)(F)F)C2)cc1 (configuration not stated)	19µM*	-1.7%	.	-19.2%	-2.0%	-1.2%
C=CS(=O)(=O)c1ccc(Oc2ccc(S(=O)(=O)C=C)cc2)cc1	0.3%	-14.8%	-92.2%	2.59µM*	-51.9%	-40.1%
COc1cccc(NC(=O)Nc2cccc(-c3cn4cccnc4n3)c2)c1	6.75µM*	.	-7.0%	.	.	.
Cc1ccc(-c2nc3nc(C)cc(N4CCN(c5cccc(C)c5)C(C)C4)n3n2)cc1 (configuration not stated)	8.49µM*	.	2.3%	.	.	.
COc1ccc(C(=O)Nc2cc(C(=O)O)cc(C(=O)O)c2)cc1Cl	-0.8%	-3.6%	2.7%	-7.7%	-9.4%	-5.5%
COC(=O)c1ccccc1NC(=O)c1noc2c1CCCC2	16.9µM*	8.1%	10.7%	?	4.9%	6.8%
CC(=O)c1ccc(NC(=O)Cn2cc(S(=O)(=O)Cc3cccc(Cl)c3)c3ccccc32)cc1	-1.5%	.	.	.	.	.
CC(C)Oc1ccc(CNC(=O)CCC(=O)N2CCSc3ccccc32)cc1	-5.3%	-6.7%	.	2.5%	-1.3%	0.4%
COc1ccc(-c2csc(NC(=O)COC(=O)c3ccco3)n2)cc1	?	?	12.6µM*	?	3.16µM*	3.98µM*
CCOc1ccc(C(=O)Nc2cc(-c3nc4ccccc4[nH]3)ccc2C)cc1[N+](=O)[O-]	8.49µM*	-7.4%	-20.2%	23.1µM*	-2.5%	-0.8%
COc1ccc(/C=C/C(=O)Nc2cccc(F)c2)cc1S(=O)(=O)N1CCOCC1	-14.8%	-15.5%	-45.3%	20.6µM*	-5.7%	-12.2%
COc1cccc(-c2noc(-c3cccnc3)n2)c1	5.36µM*	?	20µM*	?	2.51µM*	3.55µM*
COC(=O)c1ccc(NC(=O)C(=O)c2cn(CC(=O)N3CCOCC3)c3ccccc23)cc1	-11.7%	10.6%	.	-1.9%	-2.9%	-0.8%
O=C(Nc1ccccc1Cl)C(=O)c1cn(CC(=O)N2CCOCC2)c2ccccc12	0.379µM*	?	.	?	2.51µM*	3.55µM*
CC(NC(=O)c1noc2c1CCCCC2)c1ccccc1 (configuration not stated)	-19.0%	4.7%	-1.1%	?	28.3%	11.3%
Cc1cccc(C2C=C(c3ccc(F)cc3)Nc3nc4ccccc4n32)c1 (configuration not stated)	5.36µM*	.	.	.	.	.
Cc1cc(C)c(NC(=O)CNC(=O)COC(=O)Cc2cccs2)c(C)c1	6.4%	-1.2%	.	0.2%	-1.1%	-9.8%
SMILES	FLuc modulator	ELG1 genotoxic	SMN2 splice enh	ELG1 DNA repair	Rab9 promoter act	NPC1 promoter act
CCCN1C(=O)S/C(=C\c2ccc(N3CCOCC3)o2)C1=O	?	?	-23.3%	?	?	22.0%
Cc1c(C(=O)NCc2cccs2)oc2ccc(Br)cc12	19µM*	18.4µM*	-20.3%	?	13.8%	0.9%
COc1ccc(-n2nc(C(=O)N3CCN(c4cccc(C)c4C)CC3)c3c4ccccc4n(C)c3c2=O)cc1Cl	-7.0%	.	-1.7%	.	.	.
O=C(C1CCN(c2nnc(N3CCCC3=O)s2)CC1)N1CCN(c2cccc(C(F)(F)F)c2)CC1	-1.6%	-5.4%[9.26 µM]	.	?	-18.1%	-4.6%
O=C(COC(=O)CCc1ccc(S(=O)(=O)N2CCOCC2)cc1)Nc1ccccc1[N+](=O)[O-]	.	-2.3%	.	8.1%	.	.
O=C(/C=C/c1ccc(O)cc1)c1ccccc1O	.	.	-114.7%	.	.	.
C[C@@H](NC(=O)c1ncn(C)c1C(=O)N[C@H](C)c1ccccc1)c1ccccc1	3.4%	-0.4%	.	?	1.0%	-7.0%
O=C(Cc1cccc([N+](=O)[O-])c1)NCc1nc2cccnc2n1Cc1ccc(F)cc1	-7.0%	.	.	.	.	.
CSCCC(NC(=O)c1cccc(S(=O)(=O)N2CCOCC2)c1)c1nc2ccccc2[nH]1 (configuration not stated)	.	-0.4%	.	1.7%	0.3%	-2.3%
CSc1cccc(Nc2nc3c(S(=O)(=O)c4ccccc4)nnn3c3ccc(Cl)cc23)c1	-3.2%	.	7.8%	.	.	.
C/C(=N\Nc1nc2ccccc2[nH]1)c1ccc(C)o1	10.7µM*	?	17.8µM*	?	?	22.0%
CN(C)c1ccc(-c2noc(C3CCN(S(=O)(=O)c4cccc(Cl)c4)CC3)n2)cc1	12.9%	-1.1%	.	?	-2.3%	-0.6%
N/C(=N\OC(=O)c1cccc(Br)c1)c1ccc([N+](=O)[O-])cc1	?	2.1%	.	23.6%	0.1%	-1.2%
COc1cc(/C=N/N(C)c2ccccc2)cc(Cl)c1O	13.5µM*	11.8%	3.3%	19.4%	6.2%	23.8%
O=[N+]([O-])c1cccc(S(=O)(=O)Nc2cccc(-c3ccc(N4CCCC4)nn3)c2)c1	9.53µM*	?	.	?	12.2%	-1.7%
COc1cc(OC)c(OC)cc1/C=N/NC(=S)NCC1CCCO1 (configuration not stated)	4.9%	-4.3%	-24.2%	18.4µM*	-0.9%	-5.0%
